Measurements from PubChem BioAssay AID720707 (National Center for Advancing Translational Sciences (NCATS), 2013).
Out of some 360,000 compounds screened, about 270 (0.075%) were called active. For the sample, actives were picked, then their nearest neighbours and some compounds at random. A number with no mark means an inactive call. Calls follow the shape of the dose curve; as a rule, active = well fitted activation curve with a large enough effect; inconclusive = small, poorly fitted or top-dose-only effect; inactive = no such curve, though single readings can be large or run the other way.

target: Rap guanine nucleotide exchange factor 3 (Homo sapiens) (UniProt O95398); experiment: qHTS for Agonist of cAMP-regulated guanine nucleotide exchange factor 3 (EPAC1): primary screen; settings: biochemical assay; series mostly up to 154 µM; activation: at the top concentration; also: nearly all actives have a fitted effect of over 60% in size
Sequence (O95398 whole entry, looked up): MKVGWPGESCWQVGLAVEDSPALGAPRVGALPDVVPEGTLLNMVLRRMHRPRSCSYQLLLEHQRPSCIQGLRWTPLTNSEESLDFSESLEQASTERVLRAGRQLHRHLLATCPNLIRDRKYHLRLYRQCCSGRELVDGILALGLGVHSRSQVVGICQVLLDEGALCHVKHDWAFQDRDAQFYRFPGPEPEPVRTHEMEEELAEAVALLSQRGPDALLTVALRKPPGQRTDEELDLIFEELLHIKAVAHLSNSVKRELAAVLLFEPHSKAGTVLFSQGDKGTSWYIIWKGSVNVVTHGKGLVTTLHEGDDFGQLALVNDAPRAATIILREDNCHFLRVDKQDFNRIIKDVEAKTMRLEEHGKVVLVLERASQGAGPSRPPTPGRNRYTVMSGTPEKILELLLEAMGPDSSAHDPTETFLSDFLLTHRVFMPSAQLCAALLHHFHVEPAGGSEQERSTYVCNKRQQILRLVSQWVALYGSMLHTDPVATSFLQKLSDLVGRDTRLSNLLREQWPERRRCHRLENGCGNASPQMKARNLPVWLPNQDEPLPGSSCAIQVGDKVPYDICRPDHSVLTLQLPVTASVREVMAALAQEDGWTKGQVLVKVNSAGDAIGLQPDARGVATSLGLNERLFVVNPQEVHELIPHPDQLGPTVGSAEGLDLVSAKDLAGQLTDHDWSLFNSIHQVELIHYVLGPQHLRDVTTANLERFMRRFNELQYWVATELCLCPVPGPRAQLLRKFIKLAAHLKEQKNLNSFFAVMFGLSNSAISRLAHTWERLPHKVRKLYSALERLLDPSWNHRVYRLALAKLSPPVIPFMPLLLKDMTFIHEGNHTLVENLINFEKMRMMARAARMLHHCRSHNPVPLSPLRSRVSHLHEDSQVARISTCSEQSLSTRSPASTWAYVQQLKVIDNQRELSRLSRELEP
Description: In multi-cellular eukaryotic organisms, the effects of cAMP are transduced by two ubiquitously-expressed intracellular cAMP receptors, the classic protein kinase A/cAMP-dependent protein kinase (PKA/cAPK) and the more recently discovered exchange protein directly activated by cAMP/cAMP-regulated guanine nucleotide exchange factor (EPAC/cAMP-GEF). Both PKA and EPAC are ubiquitously expressed in all tissues, and an increase in intracellular cAMP levels will lead to the activation of both PKA and EPAC. Therefore, careful dissections of the individual role and relative contribution of EPAC and PKA within the overall cAMP signaling in various model systems are critical for further elucidating the mechanism of cAMP signaling. To date no EPAC-specific antagonists and agonist, as well as isoform-specific agonists have been reported, and developing EPAC-specific pharmacological probes to determine the physiological functions that EPAC play in the overall cAMP-mediated signaling remains a major challenge within the research field. Furthermore, identified regulators of EPAC may lead to new mechanism-based therapeutic strategies specifically targeting the EPAC / cAMP-signaling components as EPAC has been implicated to play important roles in major human pathological conditions such as diabetes, heart disease, and cancer.
This qHTS will be used to screen the Molecular Libraries Small Molecule Repository (MLSMR) as a concentration-titration series using the NCGC unique quantitative screening (qHTS) platform to find activators for EPAC1. In addition, this assay will also be used as a counterscreen for the EPAC2 qHTS. This fluorescent based assay is developed and validated for EPAC1 that measures exchange using EPAC effector Rap1 complex with BODIPY-GDP, a GDP analog with a tethered fluorophores. Activators are identified by monitoring the change in fluorescence signal as the exchanged free BODIPY-GDP has a reduced fluorescence compared to Rap1-bound BODIPY-GDP. Increase in signal (activation) is the desired outcome for the EPAC1 agonist while no activity in this assay is desired for the EPAC2 agonist counterscreen.
[1] de Rooij, J., Zwartkruis, F. J., Verheijen, M. H., Cool, R. H., Nijman, S. M., Wittinghofer, A., and Bos, J.L. (1998) Nature 396, 474-477
NIH Chemical Genomics Center [NCGC]
NIH Molecular Libraries Probe Centers Network [MLPCN]
Assay Submitter (PI): Xiaodong Cheng, The University of Texas Medical Branch
Briefly, three uL of reagents (100 nM EPAC1, 250 nM RAP1B-BODIPY-GDP, 50 uM GDP) were dispensed into a 1536-well Greiner black solid-bottom medium binding assay plate. Controls and test compounds (23 nL) were transferred to the plate via a Kalypsys pin tool equipped with a 1536-pin array. The plates were centrifuged at 1,000 rpm for 15 seconds followed by 5 minute incubation at room temperature. The assay plates were read at 5 minute intervals for 30 minutes in the ViewLux plate reader using 480nm excitation and 540nm emission filters. The results were normalized to the agonist positive control of 6.5 mM cAMP.
Potency is read from the fitted curve at half-maximal effect.

Structure (SMILES)	activation [%]	Potency
CCN(CC(=O)Nc1c(F)cccc1F)C(=O)Cc1cccs1	9.59	–
COCCCNc1nc2ccccc2nc1NS(=O)(=O)c1ccc(F)cc1	-1.08	–
C(#CCN1CCOCC1)CCCN1CCOCC1	-5.58	–
CCOc1ccc(CC(=O)Nc2ccc(S(=O)(=O)Nc3cc(C)on3)cc2)cc1OCC	-2.8	–
CCOC(=O)C(NS(=O)(=O)c1ccc(C)cc1)(C(F)(F)F)P(=O)(OCC(C)C)OCC(C)C (stereo not given)	-18.9	–
CCCCCn1c(SCCC(C)C)nc2c1c(=O)[nH]c(=O)n2C	-27.6	–
CC(=O)N1c2ccc(S(=O)(=O)N3CCCC(C(=O)NCc4ccc(Cl)cc4)C3)cc2CC1C (stereo not given)	2.25	–
CC(C)N1CCC(=NNc2ccc([N+](=O)[O-])cc2S(=O)(=O)N2CCOCC2)CC1	4.79	–
CN1CCN(C2=NCCO2)CC1	-0.11	–
Cc1cccc(CCNS(=O)(=O)c2ccc(S(=O)(=O)NC3CCCC3)cc2)c1	0.785	–
Cc1ccccc1-n1cc(CNC(=O)C2CCC(=O)N(C3CC3)C2)cn1 (stereo not given)	3.43	–
O=c1ccc2c(-c3ccccc3S(=O)(=O)O)c3ccc(O)c(O)c3oc-2c1O	-10.7	–
Cc1nn(C)cc1N1C(=O)c2cccc3c(N)ccc(c23)C1=O	–	89.1 µM (active)
CC(C)(C)c1ccc(SCCc2ccncc2)cc1	2.65	–
Cc1ccc(CN2CCN(c3ccccc3Cl)CC2)o1	3.65	–
O=C(O)C1=NN(c2c(F)c(F)cc(F)c2F)C(=O)CC1	10.4	–
O=C(C1CCN(c2nnc(-n3cccc3)s2)CC1)N1CCc2ccccc2C1	-1.95	–
COCCn1c(SCC(=O)N2CCCCCC2)nc2c(c1=O)SCC2	0.332	–
O=C(O)C1=C[C@H](c2cccs2)C[C@H](OCCCCO)O1	9.46	–
O=S1(=O)N=C(N(CCO)/N=C/c2ccccc2F)c2ccccc21	1.16	–

Structure (SMILES)	activation [%]	Potency
CCC1(c2ccccc2)NC(=O)N(CC(=O)Nc2ccccc2C(=O)NC2CCCC2)C1=O (stereo not given)	0.865	–
CCOc1ccccc1C(=O)NC1CC2CCCC(C1)N2Cc1ccccc1 (stereo not given)	-8.13	–
Cc1cc(NS(=O)(=O)c2ccc(NC(=O)C(C)Oc3cccc(C)c3C)cc2)nc(C)n1 (stereo not given)	2.53	–
Cc1nc(NC(=O)C23CCC(C)(C(=O)O2)C3(C)C)sc1C (stereo not given)	4.04	–
COc1ccc(C2NCCCC2c2ccccc2)cc1 (stereo not given)	-6.92	–
O=S(=O)(c1cccc(-c2nnc(SC(F)F)n2-c2ccccc2)c1)N1CCCCC1	-1.95	–
Cc1ccc([C@H]2C[C@H](O)[C@@H](n3cc(COC(=O)c4ccccc4)nn3)CN2C(=O)C2CCCCC2)cc1	-25.7	–
COc1cc(Cl)c(C)cc1NC(=O)CSc1nnc(CN2CCCC2)o1	-0.0539	–
CCOc1ccc(-c2n[nH]c(=S)n2/N=C/c2cc3c(cc2[N+](=O)[O-])OCO3)cc1	13.8	–
COc1ccc(C)cc1NC(=O)CN1c2cccc3cccc(c23)S1(=O)=O	-4.18	–
CC(=O)Nc1ccc(S(=O)(=O)NNC(=O)CCc2ccccc2)cc1	-0.565	–
O=C1c2cccnc2C(Nc2ccc(S(=O)(=O)N3CCCCCC3)cc2)N1Cc1ccccc1 (stereo not given)	9.65	–
Cc1ccc2c(c1)N(CC(=O)N1CCC(O)CC1)C(=O)CO2	4.96	–
NC(=O)C1=C[C@H](c2csc3ccccc23)C[C@H](OCc2ccc(CO)cc2)O1	3.72	–
O=C1CCC(=O)N1CCOP1(=O)COc2ccccc2OC1	6.29	–
CCCCC(=O)N(c1ccc(OC)cc1)C1C=CS(=O)(=O)C1 (stereo not given)	4.76	–
CCOC(=O)c1c(NC(=O)CNC2CCCc3ccccc32)sc(C(N)=O)c1C (stereo not given)	3.57	–
COC(=O)c1c(C)cc(O)c(C)c1O	-12.7	–
CC(C)COC(=O)c1ccc(NC(=O)C2C3C=CC(C3)C2C(=O)O)cc1 (stereo not given)	14.5	–
Cc1cccc(CC(=O)N2CCN=C2SCc2ccc([N+](=O)[O-])cc2)c1	4.91	–
